Results on 40 molecules are retold here after PubChem BioAssay (NCATS).

Records with an inconclusive call do not appear. The source made the active and inactive calls. The call rests on the fitted dose curve; in most records, active means well fitted inhibition curve with a large enough effect; inconclusive means small, poorly fitted or top-dose-only effect; inactive means no such curve, though single readings can be large or run the other way.
Potency means the concentration at half of the fitted maximal effect.

A short description of this assay: BET inhibitor-based combinations targeting novel dependencies in MECOM-rearranged (r) AML: OCI-AML3 cell line (AID 2202232). Further: nearly all actives have a fitted effect of over 35% in size. Particulars: CellTiter-Glo luminescence, 48 h; Potency: OCI-AML3 viability; series mostly up to 46 µM. An excerpt: Ecotropic viral insertion site 1 (EVI1) is located on chromosome 3q26.2 as part of the MECOM (MDS and EVI1 complex) locus. Under normal hematopoiesis, EVI1 is a regulator of hematopoietic stem cell maintenance and self-renewal and EVI1 levels decrease as the cells differentiate. In approximately 5-10% of de novo acute myeloid leukemia (AML) EVI1 is aberrantly expressed, including Chromosomal inv(3)(q21;q26.2) or t(3;3)(q21;q26.2) alterations (MECOM-r) that account for about 50% of AML with EVI1 overexpression 31. AMLs with high levels of EVI1 have a poor prognosis and an overall survival time averaging between 10-14 months. EVI1 overexpression confers resistance in leukemia cells, highlighting the need to develop new targeted therapies for EVI1 overexpressing AMLs.
Here, we performed an unbiased chemical drug screening by evaluating the single agent activity of a collection of 2,480 oncology-focused, approved and investigational drugs (NCATS Mechanism Interrogation Plates, MIPE v5.0) against a panel of seven AML cell lines. These included four MECOM-r cell-lines (AML-191, AML-194, UCSD-AML1 and HNT-34) and three non-MECOM-r AMLs (MV4-11, OCI-AML3 and SET-2). Exploiting the mechanistic redundancy built in the library, we identified target-level sensitivities in MECOM-r AML cells and relative activity as compared to other AML subtypes.
A collection of 2480 mechanistically annotated dugs (MIPE v5.0) was used to screen four 3q26.2 rearranged AML cell lines and three non-3q26.2 rearranged AML cell lines. This library purposely exploits redundancy by including multiple inhibitors of key onco-targets, while simultaneously encompassing mechanistic diversity, targeting more than 800 distinct mechanisms of action. Briefly, cells were seeded in 5 uL of growth media using a Multidrop Combi dispenser into 1536 well white polystyrene tissue culture treated plates (Corning) at a density of 500cells/well. For each cell-line, for each of the 2480 drugs in MIPE v5.0 library, an 11-point dose curve was generated via a 1536 pin-tool. Plates were incubated for 48 hr at standard incubator conditions, covered by a stainless steel gasketed lid to prevent evaporation. Cell viability was determined by luminescence based, Cell Titer Glo assay (Promega). In detail, 3 uL of Cell Titer Glo were added to each well and plates were incubated at room temperature for 15 min with a stainless-steel lid in place. Luminescence readings were taken using a Viewlux (PerkinElmer) with a 2 s exposure time per plate. Compound dose-response curves were normalized to DMSO and empty well controls on each plate. Quantitative drug activity data from dose-response curves was determined utilizing area Under the Curve (AUC) and Z-transformed AUC (Z-AUC, a mean-centering transformation applied to each individual cell-line screened).
As to `Cn1c2cc(S(C)=O)sc2c2cnn(Cc3cccc(N)c3)c(=O)c21` (stereo not given), the Potency entry is “inactive”.
As for `c1nc2nc(Nc3ccc(N4CCOCC4)cc3)nc(NC3CCCCC3)c2[nH]1`, the Potency was 3.32 µM (active).
On to `NC(=O)c1noc([C@H](CCCC2CCCCC2)CC(=O)NO)n1`, for which the Potency was 14.8 µM (active).
Still for that read-out and setting: the figure for `COc1cccc2c1C(=O)c1c(O)c3c(c(O)c1C2=O)C[C@@](O)(C(=O)CO)C[C@@H]3O[C@H]1C[C@H](N)[C@@H](O)[C@H](C)O1` is 0.148 µM (active).
Turning to `Cc1cc2cc3c(C)cc(=O)oc3c(C)c2o1`, the Potency entry was “inactive”.
Take `COc1ccc2cccc(CCNC(C)=O)c2c1`: the Potency entry was “inactive”.
Still for that read-out and setting: as for `COc1cc(S(C)(=O)=O)ccc1Nc1nc2ccc(-c3ccc(NC(=O)[C@H](C)c4ccc(F)cc4)cc3)cn2n1`, the figure is 0.934 µM (active); as for `CN(C)c1ccc2nc3ccc(=[N+](C)C)cc-3sc2c1`, 5.25 µM (active).
Same read-out and setting: as for `CC(C)Cn1cnc2c(N)nc3ccccc3c21`, the entry is “inactive”.
In the case of `CC1CCC(n2c3cnccc3c3cnc(Nc4ccc5c(n4)CCN(C(=O)CO)C5)nc32)CC1` (stereo not given), the viability (% of control) is 86.5% [at 8.46 µM] (inactive).
Regarding `N#CC1(c2ccc(NC(=O)c3cccnc3NCc3ccncc3)cc2)CCCC1`, the Potency entry was “inactive”.
Regarding `O=C(c1ccc(NS(=O)(=O)c2cccc3cccnc23)cc1)N1CCN(CC2CC2)CC1`, the Potency result was “inactive”.
The same measure, in the same setting: as for `NC1(c2ccc(-c3nc4ccn5c(=O)[nH]nc5c4cc3-c3ccccc3)cc2)CCC1`, the figure is 16.6 µM (active).
The same measure, in the same setting: the figure for `OCc1ccc(-c2nn(Cc3ccccc3)c3ccccc23)o1` is 23.5 µM (active); for `c1ccc(-c2ccc(CNc3nc(-c4ccccn4)nnc3-c3ccccc3)cc2)cc1` it is 1.32 µM (active); for `O=C1c2ccccc2-[n+]2ccc3c([nH]c4ccccc43)c21` it is 1.86 µM (active).
Same read-out and setting: the entry for `CC(C)(C)C(=O)CN1C(=O)[C@H](NC(=O)Nc2cccc(C(=O)O)c2)CN(C2CCCCC2)c2ccccc21` is “inactive”; for `CCCCc1ccc(NS(=O)(=O)c2ccc(C)c(C(=O)N3CCN(c4cccc(C)c4C)CC3)c2)cc1` it is “inactive”; for `COc1cc(OC)c2c(=O)[nH]c(-c3cc(C)c(OCCO)c(C)c3)nc2c1` it is 14.8 µM (active).
For the molecule `CCCCOC(=O)NS(=O)(=O)c1sc(CC(C)C)cc1-c1ccc(Cn2ccnc2)cc1`, the Potency entry was “inactive”.
Still for that read-out and setting: the entry for `Cc1c(C(=O)Nc2ccc(N3C[C@@H](C)O[C@@H](C)C3)nc2)cccc1-c1ccc(OC(F)(F)F)cc1` is “inactive”.
Regarding `COC[C@H](NC(=O)c1cnc(C)s1)C(=O)N[C@@H](COC)C(=O)N[C@@H](Cc1ccccc1)C(=O)[C@@]1(C)CO1`, the Potency is 0.0934 µM (active).
With `Nc1nc2ccc(OC(F)(F)F)cc2s1`, the Potency was 20.9 µM (active).
For `COc1ccc2[nH]cc(CCNC(C)=O)c2c1`, the Potency result was “inactive”.
Same read-out and setting: the figure for `CC[C@@H](C)Nc1cc(C(=O)NC2CC3CCC(C2)N3c2ccc(C(=O)C3CC3)cn2)c(C)cc1C(N)=O` (stereo not given in full) is 0.166 µM (active); for `Cc1ccc(C(=O)Nc2cccc(C(F)(F)F)c2)cc1Nc1nc(-c2cccnc2)nc2c1cnn2C` it is 8.33 µM (active); for `O[C@@H](COc1cccc2ncccc12)CN1CCN(C2c3ccccc3[C@@H]3[C@H](c4ccccc42)C3(F)F)CC1` (stereo not given in full) it is 20.9 µM (active).
Turning to `O=C1CCC(N2C(=O)c3ccccc3C2=O)C(=O)N1` (stereo not given), the Potency result was “inactive”.
On the same count and under the same terms, as for `CCN1CCN(Cc2ccc(NC(=O)c3ccc(C)c(NC(=O)c4cncc(-c5cccs5)c4)c3)cc2C(F)(F)F)CC1`, the figure is 4.17 µM (active).
The same measure, in the same setting: as for `CN1c2cc(O)c(N=NC(N)=O)cc2CC1S(=O)(=O)O` (stereo not given), the entry is “inactive”.
Regarding `CCOCc1nc2c(N)nc3ccccc3c2n1CC(C)(C)O`, the Potency result is “inactive”.
Still for that read-out and setting: as for `CC(C)(O)CC(=O)NCCn1ccc2ncnc(Nc3ccc(Oc4cccc(C(F)(F)F)c4)c(Cl)c3)c21`, the figure is 16.6 µM (active); as for `CC(C)CNc1ccnc(NCc2csc(-c3ccccc3)n2)n1`, 8.33 µM (active); as for `O=C(CCCc1ccc2cccnc2n1)NCc1cc(-c2ccc(F)c(C(F)(F)F)c2)no1`, “inactive”.
Regarding `CC(C)=CC[C@@H](O)C1=CC(=O)c2c(O)ccc(O)c2C1=O`, the Potency is 14.8 µM (active).
For the molecule `CNC1CCC(N(Cc2cccc(-c3ccncc3)c2)C(=O)c2sc3c(F)ccc(F)c3c2Cl)CC1` (stereo not given), the Potency was 16.6 µM (active).
On the same count and under the same terms, the figure for `Cc1cn(CCN2CCN(c3ccccc3-c3cc(C#N)cc(C(=O)NCCCN4CCCC4)c3)CC2)c2ccccc12` is 18.6 µM (active); for `CN(C)C1CCN(C(=O)c2ccc(NC(=O)Nc3ccc(-c4nc(N5CCOCC5)nc(N5CCOCC5)n4)cc3)cc2)CC1` it is 0.166 µM (active).
Take `Cn1cnc(=N)c2[nH]cnc21`: the Potency result is “inactive”.
`CCOc1cc(N2CCC(O)CC2)ccc1Nc1ncc2c(n1)N(C)c1ccccc1C(=O)N2C`: the Potency was 3.32 µM (active).
